# From PubChem BioAssay (NCATS)
# “And” between values parts separate entries of the source, which are not always exact repeats. Identical values can stand only once. Inconclusive results are not listed. A call without a number means that no potency is given here. Some compounds were tested as several samples or in several runs, with calls that do not always agree. The source made the active and inactive calls. Unless noted, the call rests on the fitted dose curve; in most records, active means well fitted curve in the direction sought with a large enough effect; inconclusive means small, poorly fitted or top-dose-only effect, or another doubt; inactive means no such curve, though single readings can be large; an effect the other way counts as inactive or inconclusive.
# Experiments:
# UISO = test: qHTS assay to identify novel small-molecules to repurpose for Merkel cell carcinoma treatment (AID 1296009); settings: MCC and control cell lines, CellTiter-Glo viability, 72 h; series mostly up to 46 µM; further: nearly all actives have a fitted effect of over 60% in size; further: potency means the concentration at half of the fitted maximal effect
# Outline: (§1)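 Cells were incubated with compound for 72 hr at 37 degree celsius before CellTiter-Glo addition. Luminescence was normalized with no-cell wells as full cytotoxicity and DMSO as baseline.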
# WaGa = test: as above; settings: MCC and control cell lines, CellTiter-Glo viability, 72 h; series mostly up to 46 µM
# Outline: as §1
# Es-2 = test: Primary qHTS to identify gynecologic anti-cancer compounds using libraries of approved drugs and bioactive compounds (AID 1345084); settings: Gynecologic cancer cell panel viability, ATPlite luminescence, 48 h; series mostly up to 57.5 µM; further: nearly all actives have a fitted effect of over 55% in size; further: potency means the concentration at half of the fitted maximal effect
# Outline: (§2)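 Five-concentration response, 48 h; readout is ATP-driven luciferase luminescence.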
# HeLa = test: as above; settings: Gynecologic cancer cell panel viability, ATPlite luminescence, 48 h; series mostly up to 57.5 µM
# Outline: as §2
# Hek293T = test: as above; settings: Gynecologic cancer cell panel viability, ATPlite luminescence, 48 h, control line for the selectivity index; series mostly up to 57.5 µM
# Outline: as §2
# OV90 = test: as above; settings: Gynecologic cancer cell panel viability, ATPlite luminescence, 48 h; series mostly up to 57.5 µM
# Outline: as §2
# [1] = Drug repurposing screens with cells derived from glioblastoma tumor samples (AID 1345199); settings: GBM patient neurospheres viability, ATP luminescence, 48 h; further: nearly all actives have a fitted effect of over 40% in size; further: potency means the concentration at half of the fitted maximal effect
# Outline: (§3)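 Four patient lines of CD133+ GBM neurospheres were screened at several concentrations; hits were retested in those lines plus three slower-growing GBM lines, using 48-hour treatment and ATP-based viability.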
# astro = test: as above; settings: viability, ATP luminescence, 48 h; series mostly up to 45.9 µM
# Outline: as §3
# [2] = biological target: Nuclear receptor subfamily 1 group I member 2 (Rattus norvegicus) (UniProt Q9R1A7); test: qHTS assay for small molecule activators of the rat pregnane X receptor (rPXR) signaling pathway (AID 651751; call rule not given here); settings: rPXR reporter cells, luciferase (One-Glo), 24 h
# Sequence of Nuclear receptor subfamily 1 group I member 2 (Rattus norvegicus) (Q9R1A7 whole entry, looked up): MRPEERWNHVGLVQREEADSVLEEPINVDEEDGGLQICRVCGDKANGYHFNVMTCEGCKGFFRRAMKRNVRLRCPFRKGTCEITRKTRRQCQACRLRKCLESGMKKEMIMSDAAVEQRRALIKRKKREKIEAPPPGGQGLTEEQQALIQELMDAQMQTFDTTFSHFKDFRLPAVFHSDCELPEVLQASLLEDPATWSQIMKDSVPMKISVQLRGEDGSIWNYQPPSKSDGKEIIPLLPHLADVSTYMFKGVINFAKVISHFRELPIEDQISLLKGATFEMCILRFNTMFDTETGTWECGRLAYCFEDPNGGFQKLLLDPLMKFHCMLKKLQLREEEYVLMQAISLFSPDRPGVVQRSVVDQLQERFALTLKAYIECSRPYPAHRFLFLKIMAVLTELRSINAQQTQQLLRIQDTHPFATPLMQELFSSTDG
# C33A = test: Primary qHTS to identify gynecologic anti-cancer compounds using libraries of approved drugs and bioactive compounds (AID 1345084); settings: Gynecologic cancer cell panel viability, ATPlite luminescence, 48 h; series mostly up to 57.5 µM; further: nearly all actives have a fitted effect of over 55% in size; further: potency means the concentration at half of the fitted maximal effect
# Outline: as §2
# CAOV3 = test: as above; settings: Gynecologic cancer cell panel viability, ATPlite luminescence, 48 h; series mostly up to 57.5 µM
# Outline: as §2
# CASKI = test: as above; settings: Gynecologic cancer cell panel viability, ATPlite luminescence, 48 h; series mostly up to 57.5 µM
# Outline: as §2
# JEG-3 = test: as above; settings: Gynecologic cancer cell panel viability, ATPlite luminescence, 48 h; series mostly up to 57.5 µM
# Outline: as §2
# PA-1 = test: as above; settings: Gynecologic cancer cell panel viability, ATPlite luminescence, 48 h; series mostly up to 57.5 µM
# Outline: as §2
# SKOV3 = test: as above; settings: Gynecologic cancer cell panel viability, ATPlite luminescence, 48 h; series mostly up to 57.5 µM
# Outline: as §2
# Tov-21-G = test: as above; settings: Gynecologic cancer cell panel viability, ATPlite luminescence, 48 h; series mostly up to 57.5 µM
# Outline: as §2
# Tov112D = test: as above; settings: Gynecologic cancer cell panel viability, ATPlite luminescence, 48 h; series mostly up to 57.5 µM
# Outline: as §2
# [3] = at 45.9 µM (top of the series), tumour line B
# [4] = at 45.9 µM (top of the series), tumour line D
# [5] = at 46.1 µM (top of the series), tumour line C
# [6] = at 46 µM (top of the series), tumour line A
smiles,measurement,setting,value
Nc1cccc2c(N)cccc12,Potency,UISO,10.9 µM (active)
same,Potency,WaGa,19.3 µM (active)
same,Potency,Es-2,inactive
same,Potency,HeLa,inactive
same,Potency,Hek293T,inactive
same,Potency,OV90,20 µM (active)
same,"activity, negative = cell killing","[1]; at 99.2 µM (top of the series), tumour line C",-15.4% (inactive)
same,Potency,[1]; tumour line A,15.8 µM (active)
same,Potency,astro,inactive
same,max response,[2],-7.42% (inactive) and 6.55% (inactive)
Cc1nc2n(c(=O)c1CCN1CCC(C(=O)c3ccc(F)cc3)CC1)CCS2,Potency,UISO,inactive
same,Potency,C33A,inactive
same,Potency,CAOV3,inactive
same,Potency,CASKI,inactive
same,Potency,Es-2,inactive
same,Potency,HeLa,inactive
same,Potency,Hek293T,inactive
same,Potency,JEG-3,inactive
same,Potency,PA-1,inactive
same,Potency,SKOV3,inactive
same,Potency,Tov-21-G,inactive
same,Potency,Tov112D,inactive
CC(=O)OC/C=C(C)/C=C/C=C(C)/C=C/C1=C(C)CCCC1(C)C,Potency,UISO,inactive
same,Potency,C33A,inactive
same,Potency,CAOV3,inactive
same,Potency,CASKI,inactive
same,Potency,Es-2,inactive
same,Potency,HeLa,inactive
same,Potency,Hek293T,inactive
same,Potency,JEG-3,inactive
same,Potency,OV90,inactive
same,Potency,PA-1,inactive
same,Potency,SKOV3,inactive
same,Potency,Tov-21-G,inactive
same,Potency,Tov112D,inactive
same,"activity, negative = cell killing",[1]; [3],-7.14% (inactive)
same,"activity, negative = cell killing",[1]; [4],-23.4% (inactive)
same,"activity, negative = cell killing",[1]; [5],-13.6% (inactive)
same,Potency,astro,inactive
OC1(c2ccc(Cl)c(C(F)(F)F)c2)CCN(CCCC(c2ccc(F)cc2)c2ccc(F)cc2)CC1,Potency,UISO,10.6 µM (active)
same,Potency,WaGa,15 µM (active)
same,Potency,Es-2,25.1 µM (active) and inactive
same,Potency,HeLa,25.1 µM (active) and inactive
same,Potency,OV90,25.1 µM (active) and 31.6 µM (active)
same,Potency,PA-1,inactive
same,Potency,SKOV3,25.1 µM (active)
same,Potency,Tov-21-G,inactive
same,Potency,Tov112D,31.6 µM (active) and inactive
CC1CCCCN1CCCOC(=O)c1ccc(OC2CCCCC2)cc1 (configuration not stated),Potency,UISO,inactive
same,Potency,C33A,inactive
same,Potency,CAOV3,inactive
same,Potency,CASKI,inactive
same,Potency,Es-2,inactive
same,Potency,HeLa,inactive
same,Potency,Hek293T,inactive
same,Potency,JEG-3,inactive
same,Potency,OV90,inactive
same,Potency,PA-1,inactive
same,Potency,Tov-21-G,inactive
same,Potency,Tov112D,inactive
c1ccc(C(O[C@H]2CCCN(CCc3ccc4c(c3)OCO4)C2)c2ccccc2)cc1,Potency,UISO,inactive
same,Potency,C33A,inactive
same,Potency,CAOV3,inactive
same,Potency,CASKI,inactive
same,Potency,Es-2,inactive
same,Potency,HeLa,inactive
same,Potency,Hek293T,inactive
same,Potency,JEG-3,inactive
same,Potency,OV90,inactive
same,Potency,PA-1,inactive
same,Potency,SKOV3,inactive
same,Potency,Tov-21-G,inactive
same,Potency,Tov112D,inactive
same,"activity, negative = cell killing",[1]; [3],-23.2% (inactive)
same,Potency,[1]; tumour line A,11.2 µM (active)
same,Potency,astro,inactive
Cc1cccc(N(C)C(=S)Oc2ccc3c(c2)CCC3)c1,Potency,UISO,inactive
same,Potency,C33A,inactive
same,Potency,CAOV3,inactive
same,Potency,CASKI,inactive
same,Potency,Es-2,inactive
same,Potency,HeLa,inactive
same,Potency,Hek293T,inactive
same,Potency,JEG-3,inactive
same,Potency,OV90,inactive
same,Potency,PA-1,inactive
same,Potency,SKOV3,inactive
same,Potency,Tov-21-G,inactive
same,Potency,Tov112D,inactive
same,"activity, negative = cell killing",[1]; [3],-19.8% (inactive)
same,Potency,[1]; tumour line A,17.8 µM (active)
same,Potency,[1]; tumour line D,20 µM (active)
same,Potency,astro,inactive
CC[C@@]1(O)C(=O)OCc2c1cc1n(c2=O)Cc2c-1nc1ccccc1c2/C=N/OC(C)(C)C,Potency,UISO,0.168 µM (active)
same,Potency,WaGa,0.0266 µM (active)
same,Potency,HeLa,inactive
same,Potency,Hek293T,0.355 µM (active)
same,Potency,JEG-3,inactive
same,Potency,OV90,8.91 µM (active)
same,Potency,Tov-21-G,1.41 µM (active)
O=C(c1cc(O)c(O)c(O)c1)c1ccc(O)c(O)c1O,Potency,UISO,inactive
same,Potency,C33A,inactive
same,Potency,CAOV3,inactive
same,Potency,CASKI,inactive
same,Potency,Es-2,inactive
same,Potency,HeLa,inactive
same,Potency,Hek293T,inactive
same,Potency,JEG-3,inactive
same,Potency,OV90,inactive
same,Potency,PA-1,inactive
same,Potency,SKOV3,inactive
same,Potency,Tov-21-G,inactive
same,Potency,Tov112D,inactive
CO/N=C(/C(=O)N[C@@H]1C(=O)N2C(C(=O)OCOC(=O)C(C)(C)C)=C(C)CS[C@H]12)c1csc(N)n1,Potency,UISO,inactive
same,Potency,C33A,inactive
same,Potency,CAOV3,inactive
same,Potency,CASKI,inactive
same,Potency,Es-2,inactive
same,Potency,HeLa,inactive
same,Potency,Hek293T,inactive
same,Potency,JEG-3,inactive
same,Potency,OV90,inactive
same,Potency,PA-1,inactive
same,Potency,SKOV3,inactive
same,Potency,Tov-21-G,inactive
same,Potency,Tov112D,inactive
same,"activity, negative = cell killing",[1]; [3],-3% (inactive)
same,"activity, negative = cell killing",[1]; [4],4.02% (inactive)
same,"activity, negative = cell killing",[1]; [6],-24.5% (inactive)
same,"activity, negative = cell killing",[1]; [5],0.657% (inactive)
same,Potency,astro,inactive
CC(=O)OCC[N+](C)(C)C,Potency,UISO,inactive
same,Potency,C33A,inactive
same,Potency,CAOV3,inactive
same,Potency,CASKI,inactive
same,Potency,Es-2,inactive
same,Potency,HeLa,inactive
same,Potency,Hek293T,inactive
same,Potency,JEG-3,inactive
same,Potency,OV90,inactive
same,Potency,PA-1,inactive
same,Potency,SKOV3,inactive
same,Potency,Tov-21-G,inactive
same,Potency,Tov112D,inactive
same,"activity, negative = cell killing",[1]; [3],-0.685% (inactive)
same,"activity, negative = cell killing",[1]; [4],1.13% (inactive)
same,"activity, negative = cell killing",[1]; [6],-13.5% (inactive)
same,"activity, negative = cell killing",[1]; [5],18% (inactive)
same,Potency,astro,inactive
CCC[C@H](N[C@@H](C)C(=O)N1[C@H](C(=O)O)C[C@@H]2CCCC[C@@H]21)C(=O)OCC,Potency,UISO,inactive
same,Potency,C33A,inactive
same,Potency,CAOV3,inactive
same,Potency,CASKI,inactive
same,Potency,Es-2,inactive
same,Potency,HeLa,inactive
same,Potency,Hek293T,inactive
same,Potency,JEG-3,inactive
same,Potency,OV90,inactive
same,Potency,PA-1,inactive
same,Potency,SKOV3,inactive
same,Potency,Tov-21-G,inactive
same,Potency,Tov112D,inactive
